High-throughput results from PubChem.
The full list was thinned out, with hits kept by preference.
RBX1-CUL1 inh = inhibitors of human ROC1-CUL1 ubiquitin ligase activity; in vitro K48 di-Ub FRET, acceptor:donor ratio, 45 min; E3 ubiquitin-protein ligase RBX1 (Homo sapiens) + Cullin-1 (Homo sapiens), P62877+Q13616; AID 1347404, 2020; 0.6% of 140,000 active; inhibition, % at 10 µM; in the data active = inhibition above about 25%
Starred values were filed as active, the others as inactive.

SMILES	RBX1-CUL1 inh
CCOc1cc(/C=C2/SC(=S)N(C(CCC(=O)O)C(=O)O)C2=O)ccc1O (stereo not given)	14
CCN1C(=O)N=C(Cc2cccs2)C1=O	-11
COc1cc(/C=C2\C(=O)NN(c3ccccc3)C2=O)cc(Cl)c1OCCOc1ccc(Cl)c(C)c1	12
O=[N+]([O-])c1ccc2[nH]c(O)c(N=Nc3ccccc3[N+](=O)[O-])c2c1	1
O=C(NC1CCCN(CCc2ccccc2)C1)c1cnccn1 (stereo not given)	3
CCCNC(=O)c1cccc(NS(C)(=O)=O)c1	12
CCOc1cc(/C=C2\SC(=S)N(c3ccccc3)C2=O)ccc1OCc1ccc(Cl)cc1Cl	-8
CCOc1cc(CNCc2cccs2)cc(Br)c1OC	-8
Cc1ccc(CS(=O)(=O)NCCC2=CCCCC2)cc1	3
COc1c(I)cc(I)cc1/C=C1\C(=O)NN(c2cccc(Cl)c2)C1=O	48*
O=C1C(=C2SCCS2)CC/C1=C\c1ccco1	73*
COC(=O)c1ccccc1NC(=O)CSc1nnc(C)s1	-7
O=C(/C=C/C(=O)c1ccccc1)c1ccccc1	27*
O=C1NN(c2ccc(Cl)c(Cl)c2)C(=O)/C1=C/c1ccccc1	21
CCc1ccc(S(=O)(=O)Nc2cc(SCC(=O)O)c(O)c3ccccc23)cc1	108*
N#Cc1c(N)nc2c(sc3nc4c(cc32)CCCCC4)c1-c1ccccc1	-4
COc1ccc(-c2nc3c(c(SCC(=O)Nc4ccccc4OC)n2)Cc2cccc(C)c2O3)cc1	3
O=C1NN(c2cccc(Cl)c2)C(=O)/C1=C/c1ccccc1O	-1
O=C(N/N=C\c1ccc(OC(=O)c2ccccc2)c(OC(=O)c2ccccc2)c1)c1ccc(Br)cc1	-4
Cc1nn(Cc2ccc(C(=O)Nc3ccon3)o2)c(C)c1Br	-2
Cc1ccc(S(=O)(=O)Nc2ccccc2-c2ccccc2NS(=O)(=O)c2ccc(C)cc2)cc1	7
O=C(O)c1ccc(CNCCc2ccccc2F)cc1	3
COCCCN1C(=O)c2cccc3c(Cl)ccc(c23)C1=O	-13
COc1cc(OC)cc(C(=O)Nc2ccc(C(=O)c3ccccc3)cc2)c1	3
CC(C)/C=C/CN1CCC(N2CCC(C(=O)NC3CC3)CC2)CC1	1
SMILES	RBX1-CUL1 inh
Cc1ccc(N2C(=O)/C(=C/c3ccc(-c4ccccc4)o3)C(=O)NC2=S)cc1Cl	-2
CCOC(=O)c1cc(NCc2ccc(Oc3ccccc3)cc2)c2c(Cl)cc(Cl)cc2n1	-9
CCOc1ccc(C2=C(CN(C)C)C(c3ccc(C)cc3)c3ccccc3O2)cc1 (stereo not given)	-4
COc1cc(CNC(C)(C)C)ccc1OCC(O)CN1CCCC1 (stereo not given)	99*
Cc1ccc(-c2cc(C(=O)Nc3ccccc3C(N)=O)c3ccccc3n2)o1	1
O=C(Nc1ccc(-c2cccc(F)c2)cc1)C1CCCN1C(=O)C1CCOCC1 (stereo not given)	-6
Cc1c(C)c(C)c(C=C2C(=O)OC3(CCCCC3)OC2=O)c(C)c1C	-1
Cc1c(-c2nn3c(-c4ccccc4)nnc3s2)cnn1-c1ccccc1	5
COCCN(C)C(=O)c1ccc(OC2CCN(C3CCCC3)CC2)c(OC)c1	0
O=S(=O)(O)c1ccc2ncccc2c1	2
COCC(=O)Oc1c(Sc2ccc(C)cc2)c(C)nn1C(C)(C)C	59*
O=c1[nH]cccc1I	66*
CCOC(=O)C1=C(C)N=c2s/c(=C\c3cc4c(cc3Br)OCO4)c(=O)n2C1c1ccc(Cl)cc1 (stereo not given)	-3
Cc1noc(C)c1C(=O)Nc1sc2c(c1C(N)=O)CCCCCC2	8
CC(C)C(=O)N1CCN(Cc2cccc(F)c2)CC1	-5
COc1ccc(/C=C2\C(=O)NN(c3cccc(Cl)c3)C2=O)cc1	8
COCCn1cnc2cc(NC(=O)C3CCCCC3)cc(C(=O)NCc3cccc(F)c3F)c21	9
O=C(O)c1ccc(/C=C2\SC(=S)N(NC(=O)c3ccccc3)C2=O)cc1	-2
